Growth data for eight compounds are collected here from PubChem BioAssay (NCI).

Some test systems named below: NCI-H23 lung; NCI-H226 lung; NCI-H322M lung; HOP-62 NSCLC; NCI-H460 lung; HOP-92 NSCLC; NCI-H522 lung; A549/ATCC NSCLC; 786-0 renal; COLO 205 colon; DU-145 prostate; K-562 leukemia; MALME-3M melanoma; MDA-MB-231 breast; RXF 393 renal; SF-268 CNS; SF-295 CNS; SF-539 CNS; UACC-257 melanoma; M14 melanoma.
What all share (assay): NCI-60 one-dose screen, 48 h (100 = growth as untreated, 0 = no growth, -100 = all killed)
Common to all, as to conditions: 10 µM unless noted

About 83,000 compounds went through this panel and 20% of them were active in at least one assay; those are over-represented in the sample as a whole.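 The test compound was applied at a single concentration to cells in 96-well plates for 48 hours, and percent growth was recorded.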 Unmarked numbers belong to inactive results. Activity calls are given as the source filed them. The calls were made as follows: active = growth percent below 10; inactive = the rest.

With `C=CCn1c(SCC(=O)Nc2ccc(C(=O)/C=C/c3cc(OC)c(OC)c(OC)c3)cc2)nnc1-c1ccc(Cl)cc1`, the growth is 23% with NCI-H23 lung; -4.38% (active) in the assay on NCI-H226 lung; 56.1% in the assay on NCI-H322M lung; 25% with HOP-62 NSCLC; 22.9% in the assay on NCI-H460 lung; 75% in the assay with HOP-92 NSCLC. The growth in the assay on NCI-H522 lung was -13.1% (active); with A549/ATCC NSCLC it was 28.9%; in the assay with 786-0 renal, 15.5%; in the assay with COLO 205 colon it was 31.9%; in the assay on DU-145 prostate, 10.8%; in the assay with K-562 leukemia it was 9.24% (active). Further, the growth was 66.2% in the assay with MALME-3M melanoma; 35.5% with MDA-MB-231 breast; -42.4% (active) with RXF 393 renal; 19.8% in the assay with SF-268 CNS; 38.9% with SF-295 CNS; 17.2% in the assay with SF-539 CNS. In addition, the growth in the assay on UACC-257 melanoma was 51.3%; in the assay on M14 melanoma, 12.6%.

Take `CC(=O)ON1CCCC(P(=O)(OCOC(=O)C(C)(C)C)OCOC(=O)C(C)(C)C)C1=O` (stereo not given): the growth with NCI-H23 lung is -16.6% (active); in the assay with NCI-H226 lung, -4.94% (active); in the assay on NCI-H322M lung, -10.6% (active); in the assay with HOP-62 NSCLC it was 5.37% (active); with NCI-H460 lung, 2.52% (active); in the assay on HOP-92 NSCLC it was -6.66% (active). The growth in the assay with NCI-H522 lung was -11% (active); in the assay on A549/ATCC NSCLC, 7.74% (active); with 786-0 renal, 12.3%; in the assay with COLO 205 colon it was 2.35% (active); in the assay on DU-145 prostate it was 10.7%; with K-562 leukemia, 3.72% (active). For the same compound, the growth with MALME-3M melanoma was -8.77% (active); in the assay with MDA-MB-231 breast it was -6.53% (active); with RXF 393 renal, -20.8% (active); in the assay with SF-268 CNS, 1.95% (active); in the assay on SF-295 CNS, 34.5%; in the assay with SF-539 CNS, 11.3%. The growth was 19.2% with UACC-257 melanoma and 12.9% with M14 melanoma.

Consider `Cn1c2ccccc2c2c(OC(=O)c3ccccc3)c3c(nc21)-c1ccccc1C3`, for which the growth is 86.1% with NCI-H23 lung; 100% in the assay with NCI-H226 lung; 92.9% in the assay on NCI-H322M lung; 73.1% in the assay on HOP-62 NSCLC; 105% in the assay on NCI-H460 lung; 91.5% with HOP-92 NSCLC. The growth in the assay on NCI-H522 lung is 58.2%; with A549/ATCC NSCLC it was 93.1%; in the assay with 786-0 renal, 96.9%; in the assay on COLO 205 colon, 121%; in the assay with DU-145 prostate it was 104%; with K-562 leukemia it was 104%. In addition, the growth is 104% in the assay on MALME-3M melanoma; 85.6% with MDA-MB-231 breast; 109% in the assay with RXF 393 renal; 96.4% in the assay with SF-268 CNS; 100% in the assay with SF-295 CNS; 102% in the assay with SF-539 CNS. The growth in the assay on UACC-257 melanoma was 95.7%; with M14 melanoma it was 93.8%.

Take `COc1cc(F)c(-c2nc3c(C)cccc3n2Cc2c(F)cccc2F)c(F)c1`: the growth is 79.8% in the assay with NCI-H23 lung; 88.7% in the assay on NCI-H226 lung; 87.5% in the assay with NCI-H322M lung; 83.3% with HOP-62 NSCLC; 77.8% in the assay with NCI-H460 lung; 81.3% in the assay with HOP-92 NSCLC. Further, the growth with NCI-H522 lung is 73.4%; with A549/ATCC NSCLC, 69.1%; in the assay with 786-0 renal it was 85.7%; in the assay with COLO 205 colon, 98%; with DU-145 prostate, 108%; in the assay with K-562 leukemia, 76.2%. Besides, the growth in the assay on MALME-3M melanoma was 79.5%; in the assay on MDA-MB-231 breast, 89.2%; in the assay with RXF 393 renal it was 97.8%; in the assay with SF-268 CNS, 84.3%; in the assay with SF-295 CNS, 79.9%; with SF-539 CNS, 101%. In addition, the growth in the assay with UACC-257 melanoma is 76.2%; with M14 melanoma, 86.3%.

`Nc1cccc(C(=O)Nc2ccc3c(O)c(N=Nc4ccc(N=Nc5ccc(S(=O)(=O)O)cc5)cc4)c(S(=O)(=O)O)cc3c2)c1`: the growth in the assay with NCI-H23 lung was 104%; with NCI-H226 lung, 109%; in the assay on NCI-H322M lung it was 94.5%; in the assay with HOP-62 NSCLC it was 96%; in the assay with NCI-H460 lung, 106%; in the assay with HOP-92 NSCLC, 97.7%. The growth was 84.5% in the assay on NCI-H522 lung; 97.5% in the assay on A549/ATCC NSCLC; 98.1% in the assay with 786-0 renal; 121% in the assay with COLO 205 colon; 107% in the assay on DU-145 prostate; 76.2% in the assay on K-562 leukemia. Further, the growth in the assay on MALME-3M melanoma is 97.1%; with MDA-MB-231 breast, 103%; in the assay with RXF 393 renal it was 121%; in the assay with SF-268 CNS, 101%; in the assay with SF-295 CNS, 103%; in the assay with SF-539 CNS, 99.9%. The growth with UACC-257 melanoma is 100%; with M14 melanoma, 98.3%.

In the case of `COc1cc(C(=O)N2CCN(c3ccccc3OC)CC2)c(NC(=O)c2cnccn2)cc1OCc1ccccc1`, the growth is 77.9% in the assay on NCI-H23 lung; 88.3% in the assay on NCI-H226 lung; 69.4% with NCI-H322M lung; 84.9% in the assay with HOP-62 NSCLC; 121% with NCI-H460 lung; 10.7% in the assay with HOP-92 NSCLC. For the same compound, the growth with NCI-H522 lung is 73.7%; in the assay on A549/ATCC NSCLC, 91.8%; in the assay with 786-0 renal, 87.3%; in the assay on COLO 205 colon it was 99.4%; in the assay on DU-145 prostate, 104%; with K-562 leukemia, 10.8%. Further, the growth in the assay on MALME-3M melanoma was 115%; in the assay on MDA-MB-231 breast, 73.1%; with RXF 393 renal, 113%; with SF-268 CNS, 114%; with SF-295 CNS, 97.5%; in the assay on SF-539 CNS, 88.9%. Further, the growth with UACC-257 melanoma was 78%; with M14 melanoma, 98.4%.

Take `O=C1NCc2ccc3c(-c4cccc(Cl)c4)c[nH]c3c21`: the growth in the assay on NCI-H23 lung was 35.5%; in the assay with NCI-H226 lung, 89.6%; with NCI-H322M lung, 47.6%; in the assay with HOP-62 NSCLC it was 22.7%; in the assay with NCI-H460 lung it was 12.9%; in the assay on HOP-92 NSCLC it was 52.7%. Further, the growth in the assay on NCI-H522 lung is 1.89% (active); in the assay on A549/ATCC NSCLC, 15.8%; with 786-0 renal, 31.4%; in the assay on COLO 205 colon it was -27% (active); in the assay on DU-145 prostate, 23.3%; in the assay on K-562 leukemia it was 10.6%. Further, the growth was 65.9% in the assay with MALME-3M melanoma; 47.6% with MDA-MB-231 breast; -3.81% (active) in the assay on RXF 393 renal; 52.6% in the assay with SF-268 CNS; 7.18% (active) in the assay with SF-295 CNS; -15.8% (active) with SF-539 CNS. Further, the values for the growth with UACC-257 melanoma and with M14 melanoma were 35.6% and 15.9%, respectively.

In the case of `C#Cc1ccccc1NC(=O)c1sc2nc3c(cc2c1N)CCCCC3`, the growth is 88% in the assay on NCI-H23 lung; 88.3% with NCI-H226 lung; 101% in the assay on NCI-H322M lung; 99.5% in the assay with HOP-62 NSCLC; 104% in the assay on NCI-H460 lung; 93.2% with HOP-92 NSCLC. Also, the growth with NCI-H522 lung was 71.5%; with A549/ATCC NSCLC, 99.2%; in the assay on 786-0 renal, 123%; with COLO 205 colon, 105%; with DU-145 prostate, 104%; with K-562 leukemia, 90.5%. Further, the growth in the assay with MALME-3M melanoma was 102%; in the assay on MDA-MB-231 breast, 93.5%; with RXF 393 renal, 113%; in the assay on SF-268 CNS, 104%; in the assay with SF-295 CNS it was 113%; with SF-539 CNS it was 101%. Further, the growth is 110% in the assay on UACC-257 melanoma and 93.9% in the assay on M14 melanoma.
